Measured values: the supplement of paper PMC8728848
The full list was thinned out, with the strongest signals kept by preference.

Experiments:
Experiment in all cases: glycan array binding signal (z-score within array); higher = stronger binding
Details in all cases: glycan notation: IUPAC condensed, linker removed
Fuc(a1-2)Gal(b1-3)GlcNAc = target: Fuc(a1-2)Gal(b1-3)GlcNAc
In short: (§1)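 The binding signal is a Z-score computed within each array. Data were drawn from 3228 arrays in the Consortium for Functional Glycomics database, restricted to those with a known protein sequence. Scores were averaged over arrays of the same protein sequence at different concentrations or buffers, and over linkers, and negative values can be taken as non-binding.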

[1] = target: Fuc(a1-2)Gal(b1-3)GlcNAc(b1-3)Gal(b1-4)Glc
In short: as §1

[2] = target: Fuc(a1-2)Gal(b1-4)GlcNAc(b1-3)Gal(b1-4)GlcNAc(b1-2)Man(a1-3)[Fuc(a1-2)Gal(b1-4)GlcNAc(b1-3)Gal(b1-4)GlcNAc(b1-2)Man(a1-6)]Man(b1-4)GlcNAc(b1-4)GlcNAc
In short: as §1

[3] = target: Fuc(a1-2)Gal(b1-4)[Fuc(a1-3)]GlcNAc(b1-2)Man(a1-3)[Fuc(a1-2)Gal(b1-4)[Fuc(a1-3)]GlcNAc(b1-2)Man(a1-6)]Man(b1-4)GlcNAc(b1-4)[Fuc(a1-6)]GlcNAc
In short: as §1

[4] = target: Fuc(a1-2)Gal(b1-4)[Fuc(a1-3)]GlcNAc(b1-3)Gal(b1-4)[Fuc(a1-3)]GlcNAc
In short: as §1

[5] = target: Fuc(a1-2)Gal(b1-4)[Fuc(a1-3)]GlcNAc(b1-3)GalNAc
In short: as §1

[6] = target: Fuc(a1-2)Gal6S(b1-3)GlcNAc6S
In short: as §1

Fuc(a1-2)Gal6S(b1-4)Glc = target: Fuc(a1-2)Gal6S(b1-4)Glc
In short: as §1

[7] = target: Fuc(a1-2)[Gal(a1-3)]Gal(b1-4)GlcNAc(b1-2)Man(a1-3)[Fuc(a1-2)[Gal(a1-3)]Gal(b1-4)GlcNAc(b1-2)Man(a1-6)]Man(b1-4)GlcNAc(b1-4)GlcNAc
In short: as §1

[8] = target: Fuc(a1-2)[GalNAc(a1-3)]Gal(b1-4)GlcNAc(b1-2)Man
In short: as §1

[9] = target: Fuc(a1-3)[Gal(b1-4)]GlcNAc(b1-2)Man(a1-3)[Fuc(a1-3)[Gal(b1-4)]GlcNAc(b1-2)Man(a1-6)]Man(b1-4)GlcNAc(b1-4)GlcNAc
In short: as §1

[10] = target: Fuc(a1-3)[Gal(b1-4)]GlcNAc6S
In short: as §1

[11] = target: Fuc(a1-3)[Gal3S(b1-4)]GlcNAc6S
In short: as §1

Gal(a1-3)Gal = target: Gal(a1-3)Gal
In short: as §1

[12] = target: Gal(a1-3)Gal(b1-3)GlcNAc(b1-3)GalNAc
In short: as §1

Gal(a1-3)GalNAc = target: Gal(a1-3)GalNAc
In short: as §1

[13] = target: Gal(a1-3)[Gal(a1-4)]Gal(b1-4)GlcNAc
In short: as §1

[14] = target: Gal(b1-3)GalNAc(b1-3)Gal(a1-4)Gal(b1-4)Glc
In short: as §1

[15] = target: Gal(b1-3)GlcNAc(a1-6)Gal(b1-4)GlcNAc
In short: as §1

[16] = target: Gal(b1-3)[Fuc(a1-4)]GlcNAc(b1-3)Gal(b1-3)[Fuc(a1-4)]GlcNAc
In short: as §1

[17] = target: Gal(b1-4)GlcNAc(b1-2)[Gal(b1-4)GlcNAc(b1-6)]Man(a1-6)[Gal(b1-4)GlcNAc(b1-2)Man(a1-3)]Man(b1-4)GlcNAc(b1-4)[Fuc(a1-6)]GlcNAc
In short: as §1

[18] = target: Gal(b1-4)GlcNAc(b1-3)Gal(b1-3)GlcNAc
In short: as §1

[19] = target: Gal(b1-4)GlcNAc(b1-3)Gal(b1-4)Glc
In short: as §1

[20] = target: Gal(b1-4)GlcNAc(b1-3)Gal(b1-4)GlcNAc(b1-3)Gal(b1-4)GlcNAc
In short: as §1

[21] = target: Gal(b1-4)GlcNAc(b1-6)Gal(b1-4)GlcNAc
In short: as §1

[22] = target: Gal(b1-4)GlcNAc(b1-6)GalNAc
In short: as §1

Gal3S(b1-3)GlcNAc = target: Gal3S(b1-3)GlcNAc
In short: as §1

Gal3S(b1-4)Glc = target: Gal3S(b1-4)Glc
In short: as §1

Gal3S4S(b1-4)GlcNAc = target: Gal3S4S(b1-4)GlcNAc
In short: as §1

Gal4S(b1-4)GlcNAc = target: Gal4S(b1-4)GlcNAc
In short: as §1

GlcA(b1-3)GlcNAc = target: GlcA(b1-3)GlcNAc
In short: as §1

[23] = target: GlcNAc(a1-4)Gal(b1-4)GlcNAc(b1-3)Gal(b1-4)GlcNAc(b1-3)Gal(b1-4)GlcNAc
In short: as §1

[24] = target: GlcNAc(b1-2)Man(a1-3)[GlcNAc(b1-2)Man(a1-6)]Man(b1-4)GlcNAc(b1-4)[Fuc(a1-6)]GlcNAc
In short: as §1

[25] = target: GlcNAc(b1-2)[GlcNAc(b1-4)]Man(a1-3)[GlcNAc(b1-4)][GlcNAc(b1-2)[GlcNAc(b1-6)]Man(a1-6)]Man(b1-4)GlcNAc(b1-4)[Fuc(a1-6)]GlcNAc
In short: as §1

[26] = target: GlcNAc(b1-3)Gal(b1-4)GlcNAc
In short: as §1

[27] = target: GlcNAc(b1-3)Gal(b1-4)GlcNAc(b1-2)Man(a1-3)[GlcNAc(b1-3)Gal(b1-4)GlcNAc(b1-2)Man(a1-6)]Man(b1-4)GlcNAc(b1-4)GlcNAc
In short: as §1

B1: ArathEULS3 TAP (Arabidopsis thaliana) (protein)
chain: IDENLYFQGGSMDEKTTGWRGGHVVEGLAGELEQLRARLEHHPQGQREPGGGGSLEITSLYKKAGFMEHHHQHHRHHQRDDGEDDRQSFGVPPPHVDAPPQPHGLYQSQPHFDPYAPTPQAPAPYRSETQFEPHAPPPYRSEPYFETPAPPPSFGHVSHVGHQSPNESYPPEHHRYGGYQQPSNSLLESHGDHSGVTHVAHHSSNQPQSSSGVYHKPDENRLPDNLAGLAGRATVKVYSKAEPNYNLTIRDGKVILAPADPSDEAQHWYKDEKYSTKVKDADGHPCFALVNKATGEAMKHSVGATHPVHLIRYVPDKLDESVLWTESKDFGDGYRTIRMVNNTRLNVDAYHGDSKSGGVRDGTTIVLWDWNKGDNQLWKIFPF
- glycan array binding signal (z-score) (Fuc(a1-2)Gal(b1-3)GlcNAc): 0.613
- glycan array binding signal (z-score) [1]: -0.174
- glycan array binding signal (z-score) [2]: 2.35
- glycan array binding signal (z-score) [3]: 1.46
- glycan array binding signal (z-score) [4]: 0.109
- glycan array binding signal (z-score) [5]: -0.688
- glycan array binding signal (z-score) [6]: -0.204
- glycan array binding signal (z-score) (Fuc(a1-2)Gal6S(b1-4)Glc): 1.85
- glycan array binding signal (z-score) [7]: -0.837
- glycan array binding signal (z-score) [8]: 0.256
- glycan array binding signal (z-score) [9]: -0.853
- glycan array binding signal (z-score) [10]: 2.6
- glycan array binding signal (z-score) [11]: 0.828
- glycan array binding signal (z-score) (Gal(a1-3)Gal): 3.3
- glycan array binding signal (z-score) [12]: 0.549
- glycan array binding signal (z-score) (Gal(a1-3)GalNAc): -0.474
- glycan array binding signal (z-score) [13]: 2.15
- glycan array binding signal (z-score) [14]: 0.136
- glycan array binding signal (z-score) [15]: -0.499
- glycan array binding signal (z-score) [16]: -0.335
- glycan array binding signal (z-score) [17]: 0.941
- glycan array binding signal (z-score) [18]: -0.688
- glycan array binding signal (z-score) [19]: -0.967
- glycan array binding signal (z-score) [20]: 0.391
- glycan array binding signal (z-score) [21]: 1.18
- glycan array binding signal (z-score) [22]: 1.1
- glycan array binding signal (z-score) (Gal3S(b1-3)GlcNAc): -0.162
- glycan array binding signal (z-score) (Gal3S(b1-4)Glc): 0.159
- glycan array binding signal (z-score) (Gal3S4S(b1-4)GlcNAc): 4.33
- glycan array binding signal (z-score) (Gal4S(b1-4)GlcNAc): 0.737
- glycan array binding signal (z-score) (GlcA(b1-3)GlcNAc): -0.1
- glycan array binding signal (z-score) [23]: 0.236
- glycan array binding signal (z-score) [24]: -0.928
- glycan array binding signal (z-score) [25]: -0.659
- glycan array binding signal (z-score) [26]: -0.59
- glycan array binding signal (z-score) [27]: -0.107
